Cardio protect: cardioprotection against H2O2-induced cell death, primary screen, uHTS, H9c2 cells, ATPLite luminescence; protection from H2O2 cell death, % at 20 µM; 0.63% of 360,000 active; H9c2 cardiomyocytes, H2O2 injury protection, 2 h; AID 588492, 2011;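 active = compounds giving at least 50% protection of heart cells from peroxide-induced death in the single-dose screen, raw or plate-pattern-corrected value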;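 note: 0% = DMSO wells with peroxide and 100% = DMSO wells without peroxide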
MIN6 prolif-1: inducers of MIN6 beta-cell proliferation, primary screen, ATP luminescence, uHTS. proliferation, % at 10 µM. AID 2380, 2010. MIN6 cells proliferation, ATPlite luminescence, 48 h; cells starved in 0.2% serum; 100% = growth in 10% serum. 0.29% of 330,000 active;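 active = compounds whose signal lies at least 3.5 SD above the mean of all wells on their plate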;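 note: 0% = DMSO-treated cells in low-serum medium and 100% = 10% serum control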
H9c2 TAG inh: inhibitors of triacylglycerol accumulation, primary screen, cell-based, uHTS, fluorescence, H9c2. H9c2 cells, Nile Red lipid (TAG) fluorescence; cells loaded with 200 µM oleic acid. inhibition, % at 12.5 µM. 0.66% of 230,000 active;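 active = pattern-corrected inhibition of lipid staining of at least 50% with the nuclear-stain viability signal not falling by more than 50%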;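 note: 0% = DMSO wells and 100% = triacsin C control wells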
Calpain2 inh: inhibitors of pig calpain II, primary screen, biochemical, fluorogenic peptide substrate, 1536-well; inhibition, % at 16 µM; 0.37% of 220,000 active; purified calpain II, 30 min;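 active = inhibition above about 50%, limit read from the data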
aDG glyco up: activators of alpha-DG glycosylation, primary screen, uHTS, Pro5-aDG cells, AlphaScreen | 0.22% of 360,000 active | activation, % at 10 µM | alpha-DG glycosylation AlphaScreen (IIH6); 0% Pro5, 100% B10-LARGE cell signal;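 active = activation of at least 8% versus controls, or a plate z-score of at least 8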;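 note: Pro5 are CHO cells carrying HIG-tagged alpha-DG that lacks glycosylation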
FAS TE block: FAS thioesterase domain inhibitors, primary screen, biochemical, fluorescence intensity, uHTS; 0.67% of 360,000 active; recombinant FAS-TE, OMFH fluorogenic substrate, fluorescence endpoint; inhibition, % at 15 µM; Fatty acid synthase (Homo sapiens), P49327; AID 602261, 2012;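 active = compounds whose normalised, plate-corrected inhibition of enzyme fluorescence in the single-dose primary screen is 50% or more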;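 note: 0% = DMSO with enzyme and 100% = substrate without enzyme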
Target sequence (P49327 whole entry, looked up, the tested form may be a part): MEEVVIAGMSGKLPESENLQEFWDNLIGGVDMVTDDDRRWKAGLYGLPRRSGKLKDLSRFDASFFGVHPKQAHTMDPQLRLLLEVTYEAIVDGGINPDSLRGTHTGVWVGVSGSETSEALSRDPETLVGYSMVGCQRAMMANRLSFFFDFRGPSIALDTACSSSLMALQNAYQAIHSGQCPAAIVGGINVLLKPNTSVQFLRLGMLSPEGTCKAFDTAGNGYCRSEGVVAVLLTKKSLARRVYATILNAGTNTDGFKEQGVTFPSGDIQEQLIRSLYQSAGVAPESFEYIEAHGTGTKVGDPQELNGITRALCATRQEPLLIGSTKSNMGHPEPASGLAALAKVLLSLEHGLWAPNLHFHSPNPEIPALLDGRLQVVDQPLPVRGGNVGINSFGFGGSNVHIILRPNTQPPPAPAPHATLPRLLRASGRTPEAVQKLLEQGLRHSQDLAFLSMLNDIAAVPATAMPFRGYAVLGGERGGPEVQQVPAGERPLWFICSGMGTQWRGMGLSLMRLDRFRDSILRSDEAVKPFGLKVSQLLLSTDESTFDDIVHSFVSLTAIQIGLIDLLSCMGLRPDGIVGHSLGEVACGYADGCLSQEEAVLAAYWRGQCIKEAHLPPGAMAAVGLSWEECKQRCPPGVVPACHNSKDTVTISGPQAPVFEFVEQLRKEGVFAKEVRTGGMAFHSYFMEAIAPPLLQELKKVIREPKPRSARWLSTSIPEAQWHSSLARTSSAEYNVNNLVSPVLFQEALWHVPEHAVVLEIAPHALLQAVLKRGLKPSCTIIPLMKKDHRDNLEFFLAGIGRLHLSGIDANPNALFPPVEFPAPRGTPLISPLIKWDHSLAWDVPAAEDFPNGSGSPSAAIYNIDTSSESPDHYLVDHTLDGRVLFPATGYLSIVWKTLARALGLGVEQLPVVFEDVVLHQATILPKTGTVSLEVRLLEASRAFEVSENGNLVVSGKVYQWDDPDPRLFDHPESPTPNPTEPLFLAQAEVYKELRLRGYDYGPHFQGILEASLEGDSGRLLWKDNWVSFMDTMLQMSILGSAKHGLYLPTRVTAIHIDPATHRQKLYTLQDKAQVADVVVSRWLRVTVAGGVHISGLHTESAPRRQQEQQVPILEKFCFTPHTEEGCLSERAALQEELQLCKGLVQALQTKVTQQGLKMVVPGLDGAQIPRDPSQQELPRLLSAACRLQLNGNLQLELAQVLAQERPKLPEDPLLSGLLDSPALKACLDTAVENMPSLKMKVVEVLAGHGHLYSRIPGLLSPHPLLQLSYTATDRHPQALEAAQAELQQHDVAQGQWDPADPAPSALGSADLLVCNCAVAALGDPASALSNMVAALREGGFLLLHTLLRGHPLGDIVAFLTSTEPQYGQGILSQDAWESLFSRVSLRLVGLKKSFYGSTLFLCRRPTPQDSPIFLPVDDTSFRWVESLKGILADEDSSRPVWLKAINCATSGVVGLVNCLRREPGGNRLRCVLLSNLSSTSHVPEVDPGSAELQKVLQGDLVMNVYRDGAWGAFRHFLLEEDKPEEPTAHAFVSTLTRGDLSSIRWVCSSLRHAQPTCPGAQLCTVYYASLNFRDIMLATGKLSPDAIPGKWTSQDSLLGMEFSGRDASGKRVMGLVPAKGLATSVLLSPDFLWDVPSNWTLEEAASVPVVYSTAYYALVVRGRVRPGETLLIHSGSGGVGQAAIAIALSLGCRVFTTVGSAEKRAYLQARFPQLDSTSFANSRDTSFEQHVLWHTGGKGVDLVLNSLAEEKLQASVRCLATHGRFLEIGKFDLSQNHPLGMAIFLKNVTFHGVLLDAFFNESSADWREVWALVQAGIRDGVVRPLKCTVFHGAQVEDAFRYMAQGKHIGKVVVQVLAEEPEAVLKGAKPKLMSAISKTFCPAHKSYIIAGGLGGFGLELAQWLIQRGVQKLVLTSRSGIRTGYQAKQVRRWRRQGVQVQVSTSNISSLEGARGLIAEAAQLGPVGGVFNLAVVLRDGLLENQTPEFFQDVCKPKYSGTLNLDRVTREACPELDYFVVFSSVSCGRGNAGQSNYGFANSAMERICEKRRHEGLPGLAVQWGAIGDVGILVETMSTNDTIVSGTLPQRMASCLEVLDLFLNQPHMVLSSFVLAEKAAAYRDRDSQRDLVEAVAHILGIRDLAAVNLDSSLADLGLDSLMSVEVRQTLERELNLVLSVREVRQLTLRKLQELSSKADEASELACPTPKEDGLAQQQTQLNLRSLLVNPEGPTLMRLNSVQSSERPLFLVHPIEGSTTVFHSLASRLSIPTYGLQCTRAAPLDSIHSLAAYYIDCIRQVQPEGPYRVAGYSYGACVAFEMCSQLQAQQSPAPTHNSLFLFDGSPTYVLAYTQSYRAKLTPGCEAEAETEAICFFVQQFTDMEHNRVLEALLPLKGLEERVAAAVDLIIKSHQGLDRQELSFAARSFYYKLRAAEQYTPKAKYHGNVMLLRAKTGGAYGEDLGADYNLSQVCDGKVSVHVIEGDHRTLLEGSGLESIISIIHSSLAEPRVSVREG
MIN6 prolif-2: inducers of beta-cell proliferation in MIN6, confirmation, MIN6 cells, mouse. ATPlite luminescence, 48 h; cells kept in 0.2% serum; scaled between 0.2% and 10% serum. shares compounds with MIN6 prolif-1. proliferation increase, % at 50 µM. 920 tested, under 10 active;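 active = proliferation increase above 40% at any of the four tested concentrations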
FAS-TE inh conf: FAS thioesterase domain inhibitors, confirmation, biochemical, fluorescence intensity, single concentration | shares compounds with FAS TE block | 45% of 2,300 active | recombinant FAS-TE, OMFH fluorogenic substrate | AID 624325, 2012 | inhibition, % at 15 µM;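 active = compounds inhibiting the enzyme by at least 50% at 15 µM in any one of the replicates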;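 note: 0% = enzyme with DMSO only and 100% = wells lacking enzyme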
* marks the source's active call; other numbers are inactive results; nt = not tested or not shown. The list is not random: actives were taken first. Their share in the collection is about 2.3%.

SMILES	Cardio protect	MIN6 prolif-1	H9c2 TAG inh	Calpain2 inh	aDG glyco up	FAS TE block	MIN6 prolif-2	others
CCOc1ccc(-c2nc(-c3cccnc3)no2)cc1OCC	13.9	9.7*	12.3	-47.9	0.2	3.2	-0.7
O=C(Nc1ccc(Br)cc1)C1CC(O)CN1C(=O)Oc1ccccc1 (centres undefined)	-3.7	1.1	nt	nt	0.1	-4.3	nt
O=C1C2C3c4ccccc4C(c4ccccc43)C2C(=O)N1c1nc(-c2ccccc2)cs1 (centres undefined)	-9.3	0.0	-4.0	-3.5	-0.1	39.6	nt
CC(C)Oc1ccc(C2CC(=O)N(Nc3ccc([N+](=O)[O-])cc3[N+](=O)[O-])C2=O)cc1 (centres undefined)	-1.2	1.7	-0.5	-5.3	-0.1	90.3*	nt	FAS-TE inh conf=92.0*
O=C(N/N=C/c1cc([N+](=O)[O-])cc([N+](=O)[O-])c1O)/C(=C\c1cccs1)NC(=O)c1ccccc1	-2.4	0.0*	nt	-66.6	-0.1	75.0*	-3.6	FAS-TE inh conf=74.3*
COc1ccc2[nH]c3c(c2c1)CCN1C(=O)N([C@@H](C)C(=O)NCCc2ccc(F)cc2)C(=O)[C@]31C	-7.4	-3.2	nt	nt	1.2	8.0	nt
CC1CCC(=NNS(=O)(=O)c2ccc([N+](=O)[O-])cc2)CC1 (centres undefined)	9.4	nt	-7.2	nt	0.1	58.0*	nt
CCn1c(CNC(=O)c2ccccc2OC)nnc1SCC(=O)c1ccc(F)cc1	-5.1	5.8*	nt	nt	0.4	-7.7	2.0
CC1CCC/C(=N\NS(=O)(=O)c2ccccc2)C1 (centres undefined)	4.6	-2.8	-10.4	5.3	0.0	-4.0	nt
Cc1ccc(C(=O)N/C(=C/c2cccnc2)C(=O)NCc2ccco2)cc1	3.5	4.7*	nt	-8.3	-0.2	-2.9	-1.4
O=C(Nc1c2c(nn1-c1ccccc1)CS(=O)(=O)C2)c1ccccc1C(F)(F)F	-2.0	-0.4	-3.4	nt	-0.2	-2.7	nt
COc1cccc(-c2nnc3n2N=C(c2cc(OC)ccc2OC)CS3)c1	10.1	8.0*	-15.2	-8.3	5.1	12.4	-3.8
N#Cc1ccc(NC(=S)NC(=O)C2CC2)cc1	-4.4	nt	7.0	nt	-0.2	-2.6	nt
O=C(O)c1ccc(Cl)c(S(=O)(=O)NCC2CCCO2)c1 (centres undefined)	-0.7	7.3*	3.9	22.1	2.6	-4.4	1.4
O=S(=O)(Cc1noc(-c2ccc(Cl)cc2)n1)Cc1ccco1	-3.0	-1.0	-9.2	21.8	0.2	5.4	nt
COc1ccc(N2C(=O)NC3CC2(C)Oc2ccccc23)cc1 (centres undefined)	8.6	0.9	2.0	-21.3	0.0	0.0	nt
Oc1ccc(N2CCN(Cc3c(-c4ccccc4)nc4ccccn34)CC2)cc1	-9.5	-3.8	nt	nt	-0.2	-1.3	nt
N#Cc1ccc(C(=O)NC2CCCCCCC2)cc1	0.5	-3.3	nt	nt	-0.1	4.2	nt
COc1ccc(/C=C(/NC(=O)c2ccc(Br)cc2)C(=O)Nc2cccc(C(=O)O)c2)cc1	-3.6	nt	-7.8	nt	-0.2	21.0	nt
CCn1c(=N)c(S(=O)(=O)c2ccccc2)cc2c(=O)n3ccccc3nc21	12.7	1.1	-14.3	-268.2	-0.1	54.8*	nt	FAS-TE inh conf=35.3
COc1cccc(CN(C)C(=O)COc2ccc(C(=O)c3ccc(Cl)cc3)cc2)c1OC	-9.0	-1.7	nt	nt	0.0	17.5	nt
Cc1nnc2ccc(-c3ccc(NC(=O)c4ccc(Cl)nc4)cc3)nn12	nt	8.5*	nt	-23.4	nt	nt	-0.6
CCCCC(=O)Nc1ccccc1C#N	2.5	5.8*	nt	18.7	-0.1	-14.5	-0.9
Cc1ccc(C(=O)N/C(=C\c2cn(S(=O)(=O)N(C)C)c3ccccc23)C(=O)NCCN2CCOCC2)cc1	3.2	-3.8	nt	nt	-0.1	60.4*	nt	FAS-TE inh conf=66.9*
O=C(CCCn1c(=S)[nH]c2cc3c(cc2c1=O)OCO3)N1CCN(c2ccccc2)CC1	5.6	-2.6	-5.1	-136.9	0.0	28.1	nt
SMILES	Cardio protect	MIN6 prolif-1	H9c2 TAG inh	Calpain2 inh	aDG glyco up	FAS TE block	MIN6 prolif-2	others
CCOC(=O)c1cc[nH]c1CC(=O)NC	5.1	8.5*	nt	-7.1	0.1	-2.5	-1.9
O=C(Nc1cccnc1)C1CC(c2ccc(Cl)c(Cl)c2)=NO1 (centres undefined)	-0.8	-2.7	nt	-10.8	0.4	6.9	nt
Cn1ncc2c(O/N=C(\N)c3ccc(C(F)(F)F)cc3)ncnc21	-9.8	-4.1	85.8*	-12.6	-0.2	1.4	nt
Cc1cc(C)c(NC(=O)C2CCCO2)c(C)c1NC(=O)C1CCCO1 (centres undefined)	-3.8	-2.2	nt	nt	0.0	-3.7	nt
COc1cc(C)nc(NS(=O)(=O)c2ccc(C)cc2)n1	6.0	0.0	-3.6	19.8	-0.1	-2.0	nt
COc1ccc(CC(=O)Nc2ccc(-c3noc(-c4ccccc4OC)n3)cc2)cc1	-5.8	-1.7	nt	-79.8	-0.1	10.8	nt
C[C@@H]1CN([C@@H](C)CO)C(=O)CCCn2nncc2CO[C@@H]1CN(C)C(=O)Nc1ccc(C(F)(F)F)cc1	-8.1	nt	-5.6	nt	-0.1	-5.2	nt
CSCC[C@H](NC(=O)[C@H]1CC[C@H](CNC(=O)[C@@H](N)Cc2ccccc2)CC1)C(=O)O	3.4	1.4	nt	nt	-0.1	-4.8	nt
Cc1cccc(-c2ccc3ncnc(NCc4cccnc4)c3c2)c1	-1.9	-5.9	nt	nt	2.0	-7.0	nt
Cc1nc(N)c(C#N)c(-c2ccc3c(c2)OCO3)c1C	-1.0	5.3*	-11.4	nt	0.0	14.2	1.5
Cc1cc(C(=O)NC2CC(C)(C)Cc3c2cnn3-c2cccc(F)c2)n(C)n1 (centres undefined)	-4.0	-3.0	3.7	nt	0.2	1.3	nt
Cc1cc(NC(=O)c2cnn3c(C(F)F)cc(C4CC4)nc23)no1	15.3	5.5*	-17.7	1.8	-0.3	2.2	5.4
CC(NCC(=O)Nc1ccccc1C(=O)NC1CC1)c1ccco1 (centres undefined)	8.5	4.2	11.1	nt	-0.2	-2.0	nt

High-throughput results as filed in PubChem BioAssay.
